Data: paper PMC6792352, “Limited Chemical Structural Diversity Found to Modulate Thyroid Hormone Receptor in the Tox21 Chemical Library” (Environmental Health Perspectives, 2019)
Structures can show the parent of a compound that is named as a salt.

The molecules below were run on thyroid hormone receptor (endogenous TRα and TRβ). Settings: read-out: Average AC50 (uM) GH3-TRE-Antag, antagonist mode, 1 nM T3, no GH3 cytotoxicity hit.
Design: species or system GH3-TRE-Luc (rat pituitary); GH3-TRE-Luc luciferase reporter, antagonist mode against 1 nM T3, loss of signal, qHTS

SMILES	AC50 [µM]
CCCCCCCCCCCCCCn1cc[n+](C)c1 [1-Methyl-3-tetradecylimidazolium hexafluorophosphate]	68.5
CC(Cc1ccc(C(C)(C)C)cc1)CN1C[C@@H](C)O[C@@H](C)C1 (stereo partly drawn) [(2R,6S)-Fenpropimorph]	47.3
CSc1nc(NC2CC2)nc(NC(C)(C)C)n1 [Cybutryne]	67.1
CCCCCCCCCCO[C@@H]1O[C@H](CO)[C@@H](O)[C@H](O)[C@H]1O [Decyl beta-D-glucopyranoside]	68.4
CCCCCCCCCCCCCCCC(=O)O[C@@H]1CC(C)=C(/C=C/C(C)=C/C=C/C(C)=C/C=C/C=C(C)/C=C/C=C(C)/C=C/C2=C(C)C[C@@H](OC(=O)CCCCCCCCCCCCCCC)CC2(C)C)C(C)(C)C1 [Physalien]	39.2
C/C=C(/CC[C@@H](C)[C@H]1CC[C@H]2C3=CC[C@H]4[C@H](C)[C@@H](O)CC[C@]4(C)[C@H]3CC[C@]12C)C(C)C [Sitosterol alpha1]	40.6
CC[C@H](C)C(=O)O[C@H]1CCC=C2C=C[C@H](C)[C@H](CC[C@@H]3C[C@@H](O)CC(=O)O3)[C@H]21 [Mevastatin]	30.9
Nc1ccc2cc3ccccc3cc2c1 [2-Aminoanthracene]	3.18
CCCCCCCCCCCC(=O)N(C)CC(=O)O [N-Dodecanoyl-N-methylglycine]	> 90
C#C[C@]1(O)CC[C@H]2[C@@H]3CCC4=CC(=O)CC[C@@H]4[C@H]3C(=C)C[C@@]21CC [Etonogestrel]	19.5
O=Cc1ccc(Cl)c([N+](=O)[O-])c1 [4-Chloro-3-nitrobenzaldehyde]	68.3
O=C(c1ccccc1)c1ccc(O)cc1O [2,4-Dihydroxybenzophenone]	87
C/C(=C\c1csc(C)n1)[C@@H]1C[C@@H]2O[C@]2(C)CCC[C@H](C)[C@H](O)[C@@H](C)C(=O)C(C)(C)[C@@H](O)CC(=O)O1 [Epothilone B]	0.0109
Cn1c(CCCC(=O)O)nc2cc(N(CCCl)CCCl)ccc21 [Bendamustine]	28
O=C(O)[C@@H]1[C@H](C(=O)O)[C@H]2CC[C@@H]1O2 [Endothal]	77.2
CCC(C)(C)C(=O)OC1=C(c2ccc(Cl)cc2Cl)C(=O)OC12CCCCC2 [Spirodiclofen]	51.5
CC1(C)CC/C(=C\c2ccc(Cl)cc2)C1(O)Cn1cncn1 (stereo not shown) [Triticonazole]	> 90

SMILES	AC50 [µM]
CCCCCCCCCC=CCC1CC(=O)OC1=O (stereo not shown) [(2-Dodecenyl)succinic anhydride]	74.5
O=C(N/N=C/c1ccccc1O)c1ccncc1 [Salinazid]	20.5
O=C1CCCCCCCCCCOCCCCO1 [12-Oxahexadecanolide]	43.5
CC1=NC(C)OC1C (stereo not shown) [2,4,5-Trimethyl-3-oxazoline]	> 90
N[C@H](C(=O)O)[C@H](O)c1ccc(O)c(O)c1 [Droxidopa]	29.5
CCCOC(=O)c1ccc(N)cc1 [Risocaine]	44.3
O=C(O)c1nn(Cc2ccc(Cl)cc2Cl)c2ccccc12 [Lonidamine]	> 50
C=C(C#N)C(=O)OCC [Ethyl cyanoacrylate]	> 90
CC(=O)CC/C=C(\C)CC/C=C(\C)CC/C=C(\C)CCC=C(C)C [Teprenone]	33.9
C=CC(=O)OCCC#N [2-Cyanoethyl prop-2-enoate]	62.7
CCc1c2c(nc3ccc(OC(=O)N4CCC(N5CCCCC5)CC4)cc13)-c1cc3c(c(=O)n1C2)COC(=O)[C@]3(O)CC [Irinotecan hydrochloride]	19.1
S=P(N1CC1)(N1CC1)N1CC1 [Thiotepa]	37.9
CCN(C(=O)c1cc(C)cc(OC[C@H](C)Nc2ccncc2)c1)C(C)C [GW473178E methyl benzene sulphonic acid]	51.7
CCCc1c(OCCCCc2nnn[nH]2)ccc(C(C)=O)c1O [Tomelukast]	49.2
CC(C)(C)c1cccc(C(C)(C)C)c1O [2,6-Di-tert-butylphenol]	25.4
CCCC(=O)OC[C@@H](OC(=O)CCC)[C@@H](OC(=O)CCC)[C@H](Cn1c2nc(=O)[nH]c(=O)c-2nc2cc(C)c(C)cc21)OC(=O)CCC [Riboflavin tetrabutyrate]	42
CCCCCCCCCC/C=C/C1CC(=O)OC1=O (stereo not shown) [3-(Dodecenyl)dihydro-2,5-furandione]	> 90
